PubChem BioAssay (Tox21)
Where “and” joins values, the source holds several entries; their conditions need not be identical. Identical values can stand only once. Where a structure was tested more than once in an assay, its records may differ in their call. Calls of active or inactive are those of the source. Entries that show only a call come without a potency. Unless noted, calls follow the shape of the dose curve; as a rule, active = well fitted curve in the direction sought with a large enough effect in the repeat runs; inconclusive = weak or mixed curves; inactive = no such curve, though single readings can be large; an effect the other way counts as inactive or inconclusive.

Key:
[1] = qHTS assay to identify small molecule antagonists of the thyroid receptor (TR) signaling pathway - cell viability counter screen (AID 743064); also: nearly all actives have a fitted effect of over 50% in size; also: potency is read from the fitted curve at half-maximal effect
Summary of the method: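 Fluorescence from CellTiter-Fluor, added after 23.5 h exposure at 37 °C, reported viability of GH3.TRE-Luc cells co-treated with compound and 1 nM T3. Measured in the same wells as the luciferase TR readout.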

[2] = qHTS assay to identify small molecule antagonists of the thyroid receptor (TR) signaling pathway (AID 743065); also: nearly all actives have a fitted effect of over 55% in size; also: potency is read from the fitted curve at half-maximal effect
Summary of the method: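 Antagonism measured as loss of luciferase signal in GH3 cells stably carrying a TRE-luciferase reporter, co-treated with compound and T3 (1 nM final) for 23.5 h at 37 C. Viability was read in the same well by CellTiter-Fluor.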

[3] = test system: thyroid hormone receptor (rat, GH3 cells); assay: qHTS assay to identify small molecule agonists of the thyroid receptor (TR) signaling pathway (AID 743066; calls by dose curve)
[4] = target: Estrogen receptor (Homo sapiens) (UniProt P03372); assay: qHTS assay to identify small molecule antagonists of the estrogen receptor alpha (ER-alpha) signaling pathway (AID 743069; active = well fitted curve in the direction sought with a large enough effect in the signal ratio in the repeat runs, not every such curve was filed as active; inconclusive = weak or mixed curves, or effect the other way; inactive = no such curve, though single readings can be large or run the other way; the % refers to the signal ratio; also: potency is read from the fitted curve at half-maximal effect)
Summary of the method: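 Fluorescence intensity from a beta-lactamase FRET substrate served as the read-out. Cells: HEK293 with stably integrated ER-alpha-UAS-bla reporter. Agonist 17beta-estradiol was co-added with compounds; incubation 18 hr at 37C, substrate 2 hr at room temperature.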

[5] = qHTS assay to identify small molecule antagonists of the estrogen receptor alpha (ER-alpha) signaling pathway - cell viability counter screen (AID 743074; calls by dose curve; also: nearly all actives have a fitted effect of over 45% in size)
[6] = target: Estrogen receptor (Homo sapiens) (UniProt P03372); assay: qHTS assay to identify small molecule agonists of the estrogen receptor alpha (ER-alpha) signaling pathway (AID 743075; calls by dose curve)
[7] = target: Estrogen receptor (Homo sapiens) (UniProt P03372); assay: qHTS assay to identify small molecule agonists of the estrogen receptor alpha (ER-alpha) signaling pathway using the BG1 cell line (AID 743079); conditions: BG1Luc4E2 cells, ERE-luciferase agonist, 22 h; activation: at 70.3 µM (top of the series); also: nearly all actives have a fitted effect of over 20% in size
[8] = qHTS assay to identify small molecule antagonists of the estrogen receptor alpha (ER-alpha) signaling pathway using the BG1 cell line (AID 743080; calls by dose curve;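 also: BG1 cells stimulated with 17beta-estradiol alongside compound; nearly all actives have a fitted effect of over 25% in size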; also: potency is read from the fitted curve at half-maximal effect)
Summary of the method: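 Luminescence from a 4×ERE-luciferase reporter in BG1-Luc-4E2 cells served as read-out. Cells, pre-cultured 5 days in stripped-serum phenol-red-free medium, were exposed to compound with 17beta-estradiol co-stimulation for 21.5 h at 37 C.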

[9] = qHTS assay to identify small molecule antagonists of the estrogen receptor alpha (ER-alpha) signaling pathway using the BG1 cell line - cell viability counter screen (AID 743081);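 also: compound given together with 17beta-estradiol as the ER stimulus; nearly all actives have a fitted effect of over 45% in size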
Aromatase (Homo sapiens) = Aromatase (Homo sapiens) (UniProt P11511); assay: qHTS assay to identify aromatase inhibitors (AID 743083); also: nearly all actives have a fitted effect of over 55% in size; also: potency is read from the fitted curve at half-maximal effect
[10] = qHTS assay to identify aromatase inhibitors - cell viability counter screen (AID 743084);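 also: cells stimulated with testosterone during compound exposure; nearly all actives have a fitted effect of over 55% in size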; also: potency is read from the fitted curve at half-maximal effect
[11] = target: Aryl hydrocarbon receptor (Homo sapiens) (UniProt P35869); assay: qHTS assay to identify small molecule that activate the aryl hydrocarbon receptor (AhR) signaling pathway (AID 743085); also: nearly all actives have a fitted effect of over 15% in size; also: potency is read from the fitted curve at half-maximal effect;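 as to activation: HG2L7.5c1 human HepG2 liver cells with stably integrated DRE-driven firefly reporter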
Summary of the method: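 Cell line HG2L7.5c1 (human hepatoma, 20× DRE-luc). Plated, 5 h 37C, compound/DMSO added, 24 h 37C. CellTiter-Fluor 30 min 37C → fluorescence; then ONE-Glo 30 min RT → luminescence.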

[12] = qHTS assay to identify small molecule that activate the aryl hydrocarbon receptor (AhR) signaling pathway - cell viability counter screen (AID 743086); also: nearly all actives have a fitted effect of over 45% in size; also: potency is read from the fitted curve at half-maximal effect
Summary of the method: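 Cytotoxicity counter screen: CellTiter-Fluor signal (30 min, 37 C) in 4000 HepG2 cells/well carrying the DRE-luciferase reporter, following 24 h compound exposure at 37 C.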

[13] = target: Peroxisome proliferator-activated receptor gamma (Homo sapiens) (UniProt P37231); assay: qHTS assay to identify small molecule antagonists of the peroxisome proliferator-activated receptor gamma (PPARg) signaling pathway (AID 743191; calls by dose curve; also: nearly all actives have a fitted effect of over 30% in size; also: potency is read from the fitted curve at half-maximal effect)
Summary of the method: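 Beta-lactamase reporter under UAS control in HEK293H PPARg-bla cells; compound treatment 17 h at 37C. Read-out: fluorescence intensity after 1 h room-temperature incubation with LiveBLAzer B/G FRET substrate.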

[14] = qHTS assay to identify small molecule antagonists of the peroxisome proliferator-activated receptor gamma (PPARg) signaling pathway - cell viability counter screen (AID 743194); conditions: Potency: co-treated with 50 nM rosiglitazone unless noted; also: nearly all actives have a fitted effect of over 55% in size; also: potency is read from the fitted curve at half-maximal effect
Summary of the method: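 Viability was measured as CellTiter-Glo luminescence in GeneBLAzer PPARg UAS-bla HEK293H cells. These cells had been exposed 17 h at 37 C to compounds together with rosiglitazone at 50 nM final, with the beta-lactamase readout taken in the same wells.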

[15] = qHTS assay for small molecule agonists of the antioxidant response element (ARE) signaling pathway (AID 743202; active = well fitted activation curve with a large enough effect in the signal ratio in the repeat runs, not every such curve was filed as active; inconclusive = weak or mixed curves, or effect the other way; inactive = no such curve, though single readings can be large or run the other way; the % refers to the signal ratio)
Summary of the method: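 Beta-lactamase reporter activity, read as fluorescence intensity, reflects ARE/Nrf2 pathway induction in HepG2 cells after 16 h compound exposure at 37 C; substrate loading was 2 h at room temperature.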

[16] = qHTS assay for small molecule agonists of the antioxidant response element (ARE) signaling pathway - cell viability counter screen (AID 743203; calls by dose curve; also: nearly all actives have a fitted effect of over 55% in size; also: potency is read from the fitted curve at half-maximal effect)
Summary of the method: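 ATP content via CellTiter-Glo luminescence served as the viability measure. Cells: ARE-bla HepG2, 2,000 per well. Exposure: 16 hrs, 37C/5% CO2.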

[17] = qHTS assay for small molecule activators of the heat shock response signaling pathway - cell viability counter screen (AID 743209); also: nearly all actives have a fitted effect of over 50% in size; also: potency is read from the fitted curve at half-maximal effect
Summary of the method: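 Compounds dissolved in DMSO were added to overnight-plated HSE-bla HeLa cells and left 5 h at 37 C. Cell viability was quantified by luminescence using CellTiter-Glo.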

[18] = qHTS assay for small molecule activators of the heat shock response signaling pathway (AID 743210; active = well fitted activation curve with a large enough effect in the signal ratio in the repeat runs, with a control signal flat, not every such curve was filed as active; inconclusive = weak or mixed curves; the % refers to the signal ratio;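 also: HeLa cells with beta-lactamase reporter driven by heat shock elements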)
Summary of the method: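 Fluorescence from a cleaved B/G FRET substrate (2.5 h, room temp) reports HSE-driven beta-lactamase in HeLa cells treated 5 h at 37 C with DMSO-dissolved compounds.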

[19] = target: Peroxisome proliferator-activated receptor gamma (Homo sapiens) (UniProt P37231); assay: qHTS assay to identify small molecule agonists of the peroxisome proliferator-activated receptor gamma (PPARg) signaling pathway (AID 743094; active = well fitted activation curve with a large enough effect in the signal ratio in the repeat runs, not every such curve was filed as active; inconclusive = weak or mixed curves, or effect the other way; inactive = no such curve, though single readings can be large or run the other way; the % refers to the signal ratio; also: potency is read from the fitted curve at half-maximal effect)
Summary of the method: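 Agonism was assessed in a beta-lactamase reporter system, HEK293H cells with a stably integrated UAS-bla construct under PPARg control; the 17 h treatment at 37C preceded a 1 h room-temperature FRET substrate read.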

Chain of Estrogen receptor (Homo sapiens) (P03372 whole entry, looked up): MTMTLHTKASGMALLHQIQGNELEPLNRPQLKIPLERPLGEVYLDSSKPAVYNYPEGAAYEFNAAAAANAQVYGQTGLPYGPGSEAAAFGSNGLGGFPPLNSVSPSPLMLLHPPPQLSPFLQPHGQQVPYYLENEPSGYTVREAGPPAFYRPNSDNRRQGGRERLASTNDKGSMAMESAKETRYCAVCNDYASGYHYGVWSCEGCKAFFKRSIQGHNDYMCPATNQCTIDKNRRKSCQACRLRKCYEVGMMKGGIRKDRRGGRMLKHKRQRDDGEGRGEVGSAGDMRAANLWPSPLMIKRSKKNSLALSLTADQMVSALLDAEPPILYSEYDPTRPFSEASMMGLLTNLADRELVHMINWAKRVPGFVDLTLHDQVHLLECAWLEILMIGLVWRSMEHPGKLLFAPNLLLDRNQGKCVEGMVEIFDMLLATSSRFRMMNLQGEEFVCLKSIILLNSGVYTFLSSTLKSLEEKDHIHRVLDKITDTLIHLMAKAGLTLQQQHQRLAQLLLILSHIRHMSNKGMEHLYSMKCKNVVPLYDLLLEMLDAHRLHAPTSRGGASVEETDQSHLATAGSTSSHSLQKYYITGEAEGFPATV
Chain of Aromatase (Homo sapiens) (P11511 whole entry, looked up): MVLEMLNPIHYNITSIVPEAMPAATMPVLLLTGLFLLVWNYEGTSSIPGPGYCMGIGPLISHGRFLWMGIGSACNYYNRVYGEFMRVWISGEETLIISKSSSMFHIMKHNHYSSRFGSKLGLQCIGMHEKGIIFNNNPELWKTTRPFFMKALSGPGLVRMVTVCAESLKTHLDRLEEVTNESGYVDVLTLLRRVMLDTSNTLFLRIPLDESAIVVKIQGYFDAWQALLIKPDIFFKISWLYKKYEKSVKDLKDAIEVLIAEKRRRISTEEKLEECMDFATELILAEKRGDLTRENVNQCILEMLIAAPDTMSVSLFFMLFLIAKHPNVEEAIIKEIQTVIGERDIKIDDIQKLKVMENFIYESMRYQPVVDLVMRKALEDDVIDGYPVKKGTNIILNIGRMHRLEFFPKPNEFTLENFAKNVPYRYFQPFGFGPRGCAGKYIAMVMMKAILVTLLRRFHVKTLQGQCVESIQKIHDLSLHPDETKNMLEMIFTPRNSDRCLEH
Chain of Peroxisome proliferator-activated receptor gamma (Homo sapiens) (P37231 whole entry, looked up): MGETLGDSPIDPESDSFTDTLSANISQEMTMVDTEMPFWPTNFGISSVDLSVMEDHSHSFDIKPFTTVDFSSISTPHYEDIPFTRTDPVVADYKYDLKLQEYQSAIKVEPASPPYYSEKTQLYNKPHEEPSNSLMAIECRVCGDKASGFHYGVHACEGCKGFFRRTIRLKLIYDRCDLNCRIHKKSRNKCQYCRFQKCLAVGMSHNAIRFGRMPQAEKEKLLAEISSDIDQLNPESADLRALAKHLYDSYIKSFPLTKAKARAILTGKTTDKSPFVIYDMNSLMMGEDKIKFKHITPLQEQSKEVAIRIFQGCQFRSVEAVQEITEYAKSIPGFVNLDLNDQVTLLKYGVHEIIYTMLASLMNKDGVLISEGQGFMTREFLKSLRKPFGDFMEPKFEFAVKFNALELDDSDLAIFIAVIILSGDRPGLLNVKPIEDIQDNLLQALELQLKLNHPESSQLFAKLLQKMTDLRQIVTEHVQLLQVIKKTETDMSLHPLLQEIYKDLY
Chain of Aryl hydrocarbon receptor (Homo sapiens) (P35869 whole entry, looked up): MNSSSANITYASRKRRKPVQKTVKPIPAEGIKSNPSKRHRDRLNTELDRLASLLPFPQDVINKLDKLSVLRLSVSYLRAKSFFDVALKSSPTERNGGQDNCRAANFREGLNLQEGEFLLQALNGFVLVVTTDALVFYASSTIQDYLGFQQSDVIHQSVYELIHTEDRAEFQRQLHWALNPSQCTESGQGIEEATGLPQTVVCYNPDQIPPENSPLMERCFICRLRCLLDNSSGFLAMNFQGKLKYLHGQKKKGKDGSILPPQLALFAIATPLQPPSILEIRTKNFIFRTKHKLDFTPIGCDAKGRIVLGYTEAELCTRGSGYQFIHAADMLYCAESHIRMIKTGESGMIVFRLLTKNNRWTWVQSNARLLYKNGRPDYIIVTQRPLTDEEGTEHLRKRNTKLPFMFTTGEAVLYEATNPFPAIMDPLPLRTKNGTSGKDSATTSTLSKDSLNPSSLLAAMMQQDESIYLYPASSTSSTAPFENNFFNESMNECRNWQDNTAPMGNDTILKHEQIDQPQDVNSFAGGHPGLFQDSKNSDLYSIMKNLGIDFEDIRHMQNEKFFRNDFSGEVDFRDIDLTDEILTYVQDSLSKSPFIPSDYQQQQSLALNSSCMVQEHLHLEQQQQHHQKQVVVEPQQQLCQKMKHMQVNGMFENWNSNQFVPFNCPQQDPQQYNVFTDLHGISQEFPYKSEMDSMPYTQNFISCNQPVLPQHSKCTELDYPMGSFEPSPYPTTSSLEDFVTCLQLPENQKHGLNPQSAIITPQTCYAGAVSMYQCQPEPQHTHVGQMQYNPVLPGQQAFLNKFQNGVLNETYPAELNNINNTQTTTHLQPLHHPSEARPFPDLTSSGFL

SMILES | Potency [1] | Potency [2] | Potency [3] | Potency [4] | Potency [5] | Potency [6] | Potency [7] | Potency [8] | Potency [9] | Potency (Aromatase (Homo sapiens)) | Potency [10] | Potency [11] | Potency [12] | Potency [13] | Potency [14] | Potency [15] | Potency [16] | Potency [17] | Potency [18] | Potency [19]
[O]=[Cr][O][Cr]=[O] | inactive | inactive | inactive | inactive | inactive | inactive | inactive | inactive | inactive | inactive | inactive | inactive | inactive | inactive | inactive | inactive | inactive | inactive | inactive | –
Cc1cccc(Cc2cnc[nH]2)c1C | inactive | inactive | inactive | inactive | – | inactive | inactive | inactive | inactive | – | inactive | 13.3 µM (active) | inactive | inactive | inactive | – | inactive | inactive | – | inactive
CC(C)N(C(=O)CCl)c1ccccc1 | 27.3 µM (active) and 34.4 µM (active) | 68.6 µM (active) and 48.6 µM (active) | inactive | 15.5 µM [inconclusive] (active) and 6.92 µM [inconclusive] (active) | inactive | inactive | – | 54.5 µM (active) and 61.1 µM (active) | inactive | 21.7 µM (active) and 27.3 µM (active) | 24.3 µM (active) | inactive | 38.6 µM (active) and 68.6 µM (active) | 3.89 µM (active) and 3.47 µM (active) | 49 µM (active) and 27.5 µM (active) | – | 6.86 µM (active) and 3.86 µM (active) | 12.3 µM (active) and 5.49 µM (active) | – | –
O=[N+]([O-])c1ccccc1-c1ccccc1 | inactive | inactive | inactive | inactive | inactive | inactive | – | inactive | inactive | inactive | inactive | inactive | inactive | inactive | inactive | inactive | inactive | inactive | inactive | inactive
Clc1ccc(C(c2ccc(Cl)cc2)C(Cl)Cl)cc1 | 24.7 µM (active) and 68.6 µM (active) | 24.7 µM (active) and 43.3 µM (active) | inactive | inactive | inactive | inactive | – | inactive | inactive | 62.1 µM (active) and inactive | inactive | inactive | inactive | – | 24.9 µM (active) and 38.9 µM (active) | – | 54.5 µM (active) | 49 µM (active) | – | inactive
CCOC(=O)Cc1ccccc1 | inactive | inactive | inactive | inactive | inactive | inactive | inactive | inactive | inactive | inactive | inactive | inactive | inactive | – | inactive | inactive | inactive | inactive | inactive | inactive
ClSC(Cl)(Cl)Cl | inactive | inactive | inactive | – | inactive | inactive | inactive | inactive | inactive | inactive | inactive | inactive | inactive | inactive | inactive | inactive | inactive | inactive | inactive | inactive
CCNc1nc(NC(C)C(C)C)nc(SC)n1 (centres undefined) | inactive | inactive | inactive | inactive | inactive | inactive | inactive | inactive | inactive | inactive | inactive | inactive | inactive | inactive | inactive | inactive | inactive | inactive | inactive | inactive
CSC(C)(C)/C=N/O | inactive | inactive | inactive | inactive | inactive | inactive | – | inactive | inactive | inactive | inactive | inactive | inactive | – | inactive | – | inactive | inactive | inactive | inactive
CC1CN1 (centres undefined) | inactive | inactive | inactive | inactive | inactive | inactive | inactive | inactive | inactive | inactive | inactive | inactive | inactive | – | – | inactive | inactive | inactive | inactive | inactive
N#Cc1ccc(N(CC(N)=O)CC(F)(F)F)cc1C(F)(F)F | inactive | inactive | inactive | inactive | inactive | inactive | inactive | inactive | inactive | inactive | inactive | inactive | inactive | – | inactive | inactive | inactive | inactive | inactive | 0.692 µM (active)
ClC1(Cl)C2(Cl)C3(Cl)C4(Cl)C(Cl)(Cl)C5(Cl)C3(Cl)C1(Cl)C5(Cl)C24Cl (centres undefined) | inactive | inactive | inactive | – | inactive | inactive | inactive | inactive | inactive | inactive | inactive | inactive | inactive | – | inactive | – | inactive | inactive | inactive | inactive
BrCC(Br)(Br)Br | inactive | inactive | inactive | inactive | inactive | inactive | inactive | 35.6 µM (active) | inactive | inactive | inactive | inactive | inactive | inactive | – | – | – | inactive | – | inactive
O=NN(CCO)CCO | inactive | inactive | inactive | inactive | inactive | inactive | inactive | inactive | inactive | inactive | inactive | inactive | inactive | inactive | inactive | inactive | inactive | – | inactive | –
